Source: the supplement of paper PMC6555819

Experiments:
Test in all cases: PBM binding z-score (relative to random genomic background probes); higher = stronger binding; sequences stand for … in GC…GCGATTGACAGCGTAGAATGAAGG
[1] = system: FXR:RXRa (NR concentration 270 nM, RXRa partner concentration 90 nM)
Outline: (§1)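 Custom Agilent 4×180K protein-binding microarrays carried double-stranded probes, each with a 34-nt variable region. These regions held direct-repeat seeds, single-nucleotide variants, half-site ablations and random human genomic background sequences. Ligand-free nuclear receptor dimers were incubated on the arrays for 1 h, antibodies against each partner (one per run) detected binding, and scanned fluorescence was regression-normalized. Binding z-scores take the random background probes as reference.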

[2] = system: LXRa:RXRa (NR concentration 270 nM, RXRa partner concentration 90 nM)
Outline: as §1

[3] = system: LXRa homodimer (NR concentration 270 nM)
Outline: as §1

[4] = system: LXRb:RXRa (NR concentration 270 nM, RXRa partner concentration 90 nM)
Outline: as §1

[5] = system: LXRb homodimer (NR concentration 270 nM)
Outline: as §1

[6] = system: PPARa:RXRa (NR concentration 270 nM, RXRa partner concentration 90 nM)
Outline: as §1

[7] = system: PPARg:RXRa (NR concentration 180 nM, RXRa partner concentration 90 nM)
Outline: as §1

[8] = system: PPARg:RXRa 270nM:90nM, anti-RXR (NR concentration 270 nM, RXRa partner concentration 90 nM)
Outline: as §1

[9] = system: PPARg:RXRa 30nM:10nM, anti-RXR (NR concentration 30 nM, RXRa partner concentration 10 nM)
Outline: as §1

[10] = system: PPARg:RXRa 90nM:30nM, anti-RXR (NR concentration 90 nM, RXRa partner concentration 30 nM)
Outline: as §1

[11] = system: PPARg:RXRa DBDmut IVT, anti-RXR (DBD mutation: RXRa K156A/R161A, NR concentration 270 nM, RXRa partner concentration 90 nM)
Outline: as §1

[12] = system: PPARg:RXRa IVT, anti-PPARg (NR concentration 270 nM, RXRa partner concentration 90 nM)
Outline: as §1

[13] = system: PPARg DBDmut:RXRa IVT, anti-PPARg (DBD mutation: PPARg1 K132A/R137A, NR concentration 270 nM, RXRa partner concentration 90 nM)
Outline: as §1

[14] = system: PPARg DBDmut IVT, anti-PPARg (DBD mutation: PPARg1 K132A/R137A, NR concentration 270 nM)
Outline: as §1

[15] = system: PPARg homodimer (NR concentration 180 nM)
Outline: as §1

[16] = system: PXR:RXRa (NR concentration 270 nM, RXRa partner concentration 90 nM)
Outline: as §1

[17] = system: PXR homodimer (NR concentration 270 nM)
Outline: as §1

[18] = system: RARa:RXR (NR concentration 270 nM, RXRa partner concentration 90 nM)
Outline: as §1

[19] = system: RARa homodimer (NR concentration 270 nM)
Outline: as §1

[20] = system: RARb:RXRa (NR concentration 270 nM, RXRa partner concentration 90 nM)
Outline: as §1

Sequence	PBM binding z-score [1]	PBM binding z-score [2]	PBM binding z-score [3]	PBM binding z-score [4]	PBM binding z-score [5]	PBM binding z-score [6]	PBM binding z-score [7]	PBM binding z-score [8]	PBM binding z-score [9]	PBM binding z-score [10]	PBM binding z-score [11]	PBM binding z-score [12]	PBM binding z-score [13]	PBM binding z-score [14]	PBM binding z-score [15]	PBM binding z-score [16]	PBM binding z-score [17]	PBM binding z-score [18]	PBM binding z-score [19]	PBM binding z-score [20]
CCGACTGGGGCAAAAGGTTACCATAAGCCAGCCC	0.815	3.36	-0.19	1.86	-1.26	3.28	4.13	5.64	3.64	5.79	3.77	4.07	-0.978	-1.25	1.06	1.68	-0.41	2.83	0.0331	2.8
CCTACTGGGCCACGAAAGGTCATTGACTCAGTGA	4.14	5.29	4.5	4.65	0.406	5	4.93	4.87	2.71	4.15	5.69	5.8	0.0683	-0.677	2.13	5.15	1.92	5.49	0.622	4.03
ACTTACGGGTCAACGAGGTTATACCACGCGTATA	6.87	5.39	1.14	4.59	0.838	5.83	5.59	5.57	1.82	4.26	3.73	3.99	1.8	1.74	2.9	5.43	4.36	5.72	1.26	4.34
CCTACTCGGCCATCAGGTCATTGATATCAACGTT	2.3	1.76	2.13	2.26	1.01	2.16	1.06	1.62	0.262	1.02	2.58	2.67	0.141	-0.00439	2.27	2.02	1.21	2.36	1.12	2.29
CCTAGCTGGTCAAGGTCACACACGCTATAGGTAC	4.92	3.91	1.74	3.43	0.392	4.23	2.76	3.05	0.699	1.94	1.88	2.8	0.834	0.076	3.15	4.03	1.43	4.64	2.61	3.99
CCGACTGTGGCAGAAAGGTTACCATACCATCCGG	0.385	0.528	0.0726	0.75	-0.636	2.16	2.03	3.65	1.73	3.6	0.332	0.812	-0.741	-1.03	0.662	0.984	-0.427	1.47	-0.0301	1.45
CATACAGGGTCAGCTAGGACAGAGTAGGGACGGC	4.48	2.8	-0.0468	2.29	0.178	4.13	3.16	2.87	0.481	1.76	1.2	2.23	0.778	0.0196	0.881	2.07	0.128	3	0.439	4.04
